Screening data: PubChem, several laboratories
An excerpt weighted towards active compounds, which were near 27% of everything screened.
CYP2C9 inh – blocks human cytochrome P450 2C9; P11712; CYP2C9 Supersomes, luciferin-H conversion, luminescence; inhibition, % at 5 µM; 96,000 tested, 20% active; AID 777;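 active = blocking of liver enzyme CYP2C9 beyond about 50% at 5 µM, limit read from the data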
Cav3 T inh – blocks human Cav3.2 T-type calcium channel; O95180; Cav3.2-expressing cells, Fluo-4 calcium fluorescence FDSS; hits give low values; B-score at 10 µM; 100,000 tested, 4% active; AID 449739;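 active = single-dose well whose peak fluorescence ratio is a statistical outlier from its plate by either plate-standardised score or position-corrected B-score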
CYP2C19 inhib – inhibitors of human CYP2C19. P33261. CYP2C19 Supersomes, luciferin-H EGE luminescence, 30 min. inhibition, % at 5 µM. 96,000 tested, 21% active;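 active = CYP2C19 inhibition above a set limit at 5 µM in the primary screen, cut at about 50% in these data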;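 note: plate controls were negative control wells for no effect and 2.5 mM tranylcypromine positive control for full effect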
Target sequence (P33261 whole entry, looked up): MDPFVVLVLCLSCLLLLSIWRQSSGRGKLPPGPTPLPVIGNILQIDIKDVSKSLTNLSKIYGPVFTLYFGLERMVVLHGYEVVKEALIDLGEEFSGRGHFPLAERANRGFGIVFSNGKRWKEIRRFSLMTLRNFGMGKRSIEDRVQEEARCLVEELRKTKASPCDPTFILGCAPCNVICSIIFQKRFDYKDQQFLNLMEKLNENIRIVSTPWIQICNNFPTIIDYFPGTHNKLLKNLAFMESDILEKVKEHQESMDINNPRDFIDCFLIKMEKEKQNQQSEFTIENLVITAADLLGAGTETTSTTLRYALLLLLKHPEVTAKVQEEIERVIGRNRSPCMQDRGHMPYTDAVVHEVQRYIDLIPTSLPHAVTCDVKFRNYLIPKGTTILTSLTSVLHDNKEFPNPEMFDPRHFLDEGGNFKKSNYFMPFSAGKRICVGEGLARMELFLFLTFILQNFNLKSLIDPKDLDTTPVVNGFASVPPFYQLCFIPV
CYP2C9 act – increases human cytochrome P450 2C9 activity; P11712; recombinant CYP2C9, luciferin-H conversion, luminescence; hits give high values; factor 1 = untreated enzyme, 0 = blocked; activation factor at 5 µM; 96,000 tested, 1.4% active; AID 1024;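 active = activation factor of 2 or more for CYP2C9 at a 5 µM dose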;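 note: 0 = sulfaphenazole-blocked wells and 1 = vehicle-only wells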
CYP2C19 activ – increases human CYP2C19 enzyme activity | recombinant CYP2C19, luciferin-H EGE luminescence; hits give high values; 0 = fully inhibited enzyme, 1 = untreated enzyme | activation factor at 5 µM | 96,000 tested, under 10 active | P33261 | AID 1025;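 active = activation factor of at least 2 at 5 µM in the primary screen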;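 note: 0 = wells with 2.5 mM tranylcypromine and 1 = vehicle-only wells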
* marks the source's active call; other numbers are inactive results; / = not tested or not shown.

SMILES | CYP2C9 inh | Cav3 T inh | CYP2C19 inhib | CYP2C9 act | CYP2C19 activ
Cc1ccc(OCC(O)CNS(=O)(=O)c2ccccc2C(=O)N2CCCCC2)cc1 (stereo unspecified) | 47 | -1.4 | 17 | 0.5 | 0.8
Cc1ccc(C)c(N2CCN(C(=O)c3ccc(CS(=O)(=O)c4ccccc4C)o3)CC2)c1 | 69* | / | 35 | 0.3 | 0.7
CCn1ncc(C2=NOC(C(=O)Nc3cnn(C45CC6CC(CC(C6)C4)C5)c3)C2)c1C (stereo unspecified) | 11 | -2.3 | 10 | 0.9 | 0.9
CC1=N/C(=C\c2ccc([N+](=O)[O-])cc2)C(=O)N1c1cc(Cl)ccc1C | -9 | -1.6 | 1 | 1.1 | 1
CC(C)N(CCCNC(=O)CC1Oc2ccccc2NC1=O)Cc1ccccc1 (stereo unspecified) | -5 | 0.2 | -3 | 1.1 | 1
O=C(Nc1c(-c2ccccc2)nc2sccn12)c1ccccc1 | 74* | 0.53 | 79* | 0.3 | 0.2
COC(=O)c1ccc(CSc2nnc(-c3c[nH]c4ccccc34)n2C)o1 | 78* | 0.47 | 93* | 0.2 | 0.1
O=C1CCCN1c1cccc(Br)c1 | / | -0.17 | / | / | /
COCCCNC(=O)c1c(NC(=O)C2COc3ccccc3O2)sc2c1CCCC2 (stereo unspecified) | 92* | -1.2 | 82* | 0.1 | 0.2
O=C(OCCNC(=O)c1cc2ccccc2oc1=O)c1cccnc1 | 8 | 0.21 | 10 | 0.9 | 0.9
COc1ccc(S(=O)(=O)N2CCCN(S(=O)(=O)c3ccc(OC)cc3C)CC2)c(C)c1 | -109 | 0.072 | 23 | 2.1* | 0.8
Cc1nc2[nH]c(=O)c3c(n2n1)NC1=C(C(=O)CC(C)(C)C1)C3c1ccccc1 (stereo unspecified) | 67* | -0.34 | 0 | 0.3 | 1
CC(C)(C)C(=O)Nc1ccc(N2CCCC2)cc1 | 8 | 0.21 | 0 | 0.9 | 1
Cn1c2ccccc2c2c(C(=O)O)cn(C3CCCC3)c(=O)c21 | 12 | / | 2 | 0.9 | 1
Cc1nonc1NC(=O)c1ccc(Cl)c(S(=O)(=O)N2CCCCC2)c1 | -18 | 0.11 | 68* | 1.2 | 0.3
CC(=O)C1=C(C)NC(SCC(N)=O)=C(C#N)C1C (stereo unspecified) | -31 | -0.64 | -26 | 1.3 | 1.3
COc1cc2c(cc1NC(=O)c1ccncc1)oc1ccccc12 | 91* | 1.6 | 58* | 0.1 | 0.4
N#CC1=C(N)Oc2cc(O)ccc2C1c1cccs1 (stereo unspecified) | 74* | -3 | 76* | 0.3 | 0.2
O=C(O)Cn1ccnc1 | 9 | 1 | 17 | 0.9 | 0.8
CC(=O)N1N=C(c2ccncc2)OC12CCCCCC2 | / | -0.31 | / | / | /
Cc1cc(C)nc(NN2C(=O)/C(=C/c3ccc(O)cc3)SC2=S)n1 | -224 | -3 | 0 | 3.2* | 1
Cn1cc(CC(=O)Nc2cccc(C#N)c2)c2ccccc21 | -212 | -4.2* | 48 | 3.1* | 0.5
Cc1ccc(OCC(=O)c2ccc3c(c2)CCCC3)cc1C | -40 | -0.53 | 2 | 1.4 | 1
CCn1c(N2CCC(Cc3ccccc3)CC2)nc2c1c(=O)[nH]c(=O)n2C | 54* | / | 77* | 0.5 | 0.2
COc1cccc(/C=N\NC(=O)c2cc(OCC(F)(F)F)ccc2OCC(F)(F)F)c1 | 20 | / | 12 | 0.8 | 0.9
SMILES | CYP2C9 inh | Cav3 T inh | CYP2C19 inhib | CYP2C9 act | CYP2C19 activ
CCS(=O)(=O)n1nc(-c2ccco2)nc1SC | 37 | 0.69 | 35 | 0.6 | 0.7
COc1ccc(Cl)cc1C(=O)Nc1ccc2c(c1)OCO2 | -232 | -2.7 | 59* | 3.3* | 0.4
O=C(NCCc1ccc(Cl)cc1)C1CCCN(S(=O)(=O)c2cnc[nH]2)C1 (stereo unspecified) | 86* | -0.7 | 92* | 0.1 | 0.1
CCOC(=O)CSc1nc2c(sc(=S)n2Cc2ccco2)c(=O)n1-c1ccc(F)cc1 | 72* | -2.5 | 56* | 0.3 | 0.4
CCn1ncc(/C=N/NC(=O)c2ccc3c(c2)OCO3)c1C | -4 | -0.27 | 25 | 1 | 0.8
CN(c1ccc(C(=O)NC2CC2)cc1)S(=O)(=O)c1ccccc1 | 70* | 0.51 | 50 | 0.3 | 0.5
COC(=O)C1=C(C)N=C2SCCC(=O)N2C1c1cccs1 (stereo unspecified) | 40 | 1.1 | 17 | 0.6 | 0.8
CC(Sc1nnc(-c2ccc(Cl)cc2)n1C)C(N)=O (stereo unspecified) | -4 | -0.011 | -1 | 1 | 1
COc1ccc(S(=O)(=O)N2CCCC(C(=O)Nc3ccc(OC)c(OC)c3)C2)cc1 (stereo unspecified) | -10 | 1.2 | 2 | 1.1 | 1
CC1(C)CC(=O)C=C(Nc2ccc(Br)cn2)C1 | -1 | 0.00058 | 15 | 1 | 0.8
FC(F)(F)c1cc(-c2ccccc2)nc(NCc2cccnc2)n1 | 73* | -1.2 | 93* | 0.3 | 0.1
CCOC(=O)CS(=O)(=O)c1ccc2ccccc2c1 | -193 | -0.3 | 87* | 2.9* | 0.1
Cc1nn(C(=O)c2ccco2)c(C)c1CN1C(=O)c2ccccc2C1=O | 96* | -0.25 | 42 | 0 | 0.6
COc1ccc(C(=O)N(CCCO)Cc2cc3c(C)ccc(C)c3[nH]c2=O)cc1OC | 43 | 0.42 | 16 | 0.6 | 0.8
C[C@H]1CCC[C@@]2(O[C@@H](CCO)C[C@@H](O)[C@@H]2O)O1 | / | 1 | / | / | /
CCn1c(CSCc2ccc(F)cc2)nnc1SCC(=O)N1CCN(c2ccccc2)CC1 | 58* | -3.1 | 80* | 0.4 | 0.2
CNS(=O)(=O)c1cnccc1N1CCN(c2cccc(Cl)c2)CC1 | 48 | -0.18 | 58* | 0.5 | 0.4
COc1ccc(Oc2ncc(CN3CCN(c4ccccc4)CC3)s2)cc1 | 93* | -4 | 82* | 0.1 | 0.2
Cc1ccccc1OCc1nnc2n1CC(C)S2 (stereo unspecified) | 14 | 0.24 | 6 | 0.9 | 0.9
COc1ccc2cnn(-c3ccccc3C)c(=O)c2c1OC | / | 0.49 | / | / | /
CC(NC(=O)CC12CC3CC(CC(C3)C1)C2)C(=O)O (stereo unspecified) | -22 | -3.5* | -16 | 1.2 | 1.2
CCO[C@H]1OC(C(=O)N2CCN(Cc3ccc4c(c3)OCO4)CC2)=C[C@@H](C2CC2)[C@@H]1CCCO | / | 1 | / | / | /
CCOC(=O)c1c(NC(=O)CSc2nnc(-c3cccnc3)o2)sc(C(C)=O)c1C | 65* | -1.5 | 14 | 0.3 | 0.9
C=CCn1c(=S)[nH]c2nc3c(cc2c1=O)CCCC3 | -20 | 0.39 | -6 | 1.2 | 1.1
O=C(CCCCCN1C(=O)c2ccccc2C1=O)Nc1nccs1 | 56* | 0.039 | 6 | 0.4 | 0.9
SMILES | CYP2C9 inh | Cav3 T inh | CYP2C19 inhib | CYP2C9 act | CYP2C19 activ
CCOC(=O)C(C(=O)Nc1cccc(C)c1)C1CCCCC1 (stereo unspecified) | 55* | -2 | 82* | 0.4 | 0.2
CCOC(=O)C(C)Oc1cccc2c(=O)n(CC(=O)N3CCN(C(=O)OCC)CC3)ccc12 (stereo unspecified) | 28 | 0.0088 | 13 | 0.7 | 0.9
CCOC(=O)C1=C(C)N(CCCC(=O)O)C(=O)NC1c1ccccc1Cl (stereo unspecified) | / | 0.51 | / | / | /
Cc1noc(/C=C/N(C)C)c1S(=O)(=O)N1CCCC(C(=O)NC2CCCCC2C)C1 (stereo unspecified) | 47 | / | 15 | 0.5 | 0.9
COc1ccc(NC(=O)N(CCC(C)C)C(C)c2ccccn2)c(OC)c1 (stereo unspecified) | 28 | -2.6 | 29 | 0.7 | 0.7
Cc1ccc(S(=O)(=O)c2c(N)n(CCN3CCOCC3)c3nc4ccccc4nc23)cc1C | 0 | 0.62 | 72* | 1 | 0.3
CCCOc1ccc(C(=O)NNC(=S)NC(=O)c2cc(-c3ccccc3)nc3ccccc23)cc1 | 47 | -7.3* | 17 | 0.5 | 0.8
CC(C)(C)NC(=O)c1ccc2c(c1)N(CC(=O)N1CCN(c3ccc(F)cc3)CC1)C(=O)C(C)(C)O2 | 60* | 1.9 | 79* | 0.4 | 0.2
